43 sequences from publication PMC7819943, “Rice protein-binding microarrays: a tool to detect cis-acting elements near promoter regions in rice” can be followed below.

Whole data set: some 39,000 sequences, median “fluorescence intensity (a.u.)” near 4,300, cut for the highest 2% near 39,000. Many of the other results were omitted from the sample, so the highest values are more common in it than they were.

The target in the experiment is T1, OsSMF1 (Oryza sativa, UniProt Q6ZLB0 1-436).
T1 sequence: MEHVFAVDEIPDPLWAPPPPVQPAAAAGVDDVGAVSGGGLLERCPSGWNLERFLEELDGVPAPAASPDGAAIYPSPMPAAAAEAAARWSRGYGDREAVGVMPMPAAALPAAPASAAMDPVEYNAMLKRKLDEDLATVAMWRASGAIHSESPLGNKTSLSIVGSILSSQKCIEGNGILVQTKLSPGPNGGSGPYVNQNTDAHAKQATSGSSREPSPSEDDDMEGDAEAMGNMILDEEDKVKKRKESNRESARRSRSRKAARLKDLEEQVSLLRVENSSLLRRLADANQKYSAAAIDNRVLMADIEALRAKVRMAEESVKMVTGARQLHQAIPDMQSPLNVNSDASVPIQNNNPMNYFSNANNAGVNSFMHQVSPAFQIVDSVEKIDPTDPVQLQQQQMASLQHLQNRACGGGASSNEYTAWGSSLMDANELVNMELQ
Kind of experiment: protein-binding microarray (RPBM); PBS, 2% BSA, 51.3 ng/ul salmon testes DNA, 50 uM zinc acetate, 200 nM TF, 25 C, 1 h; high values mean tight binding. The settings on record: protein: recombinant; tags: N-terminal polyhistidine and DsRed monomer fusion (pET32a); chain copies: 2; label: CyDye5-dUTP incorporated in the synthesized complementary strand; 3' TTTTT single-stranded linker to array surface; dsDNA, one strand shown. In short, it runs like this: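 The binding signal is fluorescence intensity per feature, in arbitrary units, read on an Axon 4000B scanner. Polyhistidine- and DsRed-tagged transcription factors (N-terminal fusions) from E. coli BL21-CodonPlus were purified on Ni–NTA and applied at 200 nM for 1 h at 25 °C to a double-stranded, BSA-blocked custom Agilent array in buffer with 50 µM zinc acetate.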
As to “GATAATTAAGCTGATAGCGAGACATAACAAGCTCTGTTCTCGGAGTCACCTAGTGCAG”, the binding signal is 49600 fluorescence intensity (a.u.). As to “TGCAGGGACGATCTGATGGACAGCTCGGATTCGTCCCACACGGAGTCACCTAGTGCAG”, the binding signal was 3190 fluorescence intensity (a.u.). Take “TTTCACGAAACCCAGTGATCCTGTCAGGTATCCTATGTACCGGAGTCACCTAGTGCAG”: the binding signal was 3760 fluorescence intensity (a.u.).

Take “ACAGCGTAGGCTTTTCTTTCACGTCACCACGCGTACGCGACGGAGTCACCTAGTGCAG”: the binding signal was 6560 fluorescence intensity (a.u.). As for “TGCAAATTGTGCTTTTCTATTCTGTTGTGTCTTCTGCTTTCGGAGTCACCTAGTGCAG”, the binding signal is 40700 fluorescence intensity (a.u.).

On to “GGGCTTCGTCCCCATCATCTCCTGCCACCTCAAACACCTGCGGAGTCACCTAGTGCAG”, for which the binding signal is 3520 fluorescence intensity (a.u.).

Take “TATGAAACCTGAAAACAACTTAACACGGGTGTCCTTCGTCCGGAGTCACCTAGTGCAG”: the binding signal was 17500 fluorescence intensity (a.u.). The same measure for “CCCACGTGGGTCCCACGCTGACTCAGCCGCCACGTAGATCCGGAGTCACCTAGTGCAG”: 25400 fluorescence intensity (a.u.); for “CTTCACCGGCGGCGAGGAGCACGTCACCGGCGGCGAGCACCGGAGTCACCTAGTGCAG”: 4120 fluorescence intensity (a.u.). Turning to “ATCATGTACATCTCATAGTCAACAATATTCATCACAATCTCGGAGTCACCTAGTGCAG”, the binding signal is 3640 fluorescence intensity (a.u.). With “ACCACACACACACTGACACTGTGACACAACACAACACGGCCGGAGTCACCTAGTGCAG” the figure was 6920 fluorescence intensity (a.u.). On to “CGCACGATGATCATGTGTTGGTGTTGGCATGCAATGCAACCGGAGTCACCTAGTGCAG”, for which the binding signal is 3780 fluorescence intensity (a.u.). In the case of “ACACGTGGGACCCACGTGGGTCCCATGCTGACTCAGCTGCCGGAGTCACCTAGTGCAG”, the binding signal is 28100 fluorescence intensity (a.u.). Regarding “CCGTTGAATGTGCCAGACAAACTGAGTGTAATTTAATATTCGGAGTCACCTAGTGCAG”, the binding signal is 65100 fluorescence intensity (a.u.). As for “GCACATCTTCCTTAATTGCCAAAAGAGTAAATTTCACGAACGGAGTCACCTAGTGCAG”, the binding signal is 43300 fluorescence intensity (a.u.). For the sequence “CAGAATATTTTGTCAGTCACTCTTGATCACTCTAGCAACACGGAGTCACCTAGTGCAG”, the binding signal is 3980 fluorescence intensity (a.u.). For “CACCCACGAGCACACCCGTACCAGGGGACGAGGAGGTGGACGGAGTCACCTAGTGCAG”, the binding signal is 38300 fluorescence intensity (a.u.). In the case of “GCGGGGTTGGAGGAGGAGGAGGTGGTGGTGGTGGTGGTGGCGGAGTCACCTAGTGCAG”, the binding signal was 4860 fluorescence intensity (a.u.).

For the sequence “CGCGGCACGGGGAGACGACACGTCGGATGGTTGGCAGGAGCGGAGTCACCTAGTGCAG”, the binding signal is 16400 fluorescence intensity (a.u.).

On to “ACCTGTGGACTTGCACGGTAACGTAGCACAATCTTCAAAGCGGAGTCACCTAGTGCAG”, for which the binding signal was 3810 fluorescence intensity (a.u.). “AGTGCTTTATCACACAGAATCAATACCCAAGAAGCATATGCGGAGTCACCTAGTGCAG”: the binding signal was 41000 fluorescence intensity (a.u.). “GTTCCACATGTCATCCTCTCCCTTTCTTCTTCCTCCCCTCCGGAGTCACCTAGTGCAG”: the binding signal was 3930 fluorescence intensity (a.u.).

Take “ACTGGCCGTGACGCATTTCAACCTCTTGATCTGAACTGCCCGGAGTCACCTAGTGCAG”: the binding signal was 3620 fluorescence intensity (a.u.). With “CCATCCACCATTCACTTTCCCACCTACCTCCACTATTTATCGGAGTCACCTAGTGCAG”, the binding signal was 3430 fluorescence intensity (a.u.). With “AACTGGAACCCTTAGCCACTGTGAGGTGTACATCTGACAACGGAGTCACCTAGTGCAG” the figure was 4990 fluorescence intensity (a.u.). Consider “GTTTTGGTATTGGCTATAAAATGACATGGATGTTATTGGACGGAGTCACCTAGTGCAG”, for which the binding signal is 4760 fluorescence intensity (a.u.). The same measure for “CCGCCTTGCGTGGCTGAACTTCTTCTGATGGTCCCCGCCTCGGAGTCACCTAGTGCAG”: 3290 fluorescence intensity (a.u.); for “AGTAGTAGGGCGCGACACGCGTGTACGTTGCGATAGATGTCGGAGTCACCTAGTGCAG”: 3330 fluorescence intensity (a.u.). Regarding “TAGTCCAATCCATCGTGTTTCCACGTGGCGACCCAACCCCCGGAGTCACCTAGTGCAG”, the binding signal was 40000 fluorescence intensity (a.u.). In the case of “GTTCCCTTTGTATTTCACACCTTGAGATGGTGACTGATCCCGGAGTCACCTAGTGCAG”, the binding signal is 3940 fluorescence intensity (a.u.). Take “ATATTCCACCAAGCAAAAGCCACATCATGCTGTGCTGTGCCGGAGTCACCTAGTGCAG”: the binding signal was 6050 fluorescence intensity (a.u.). In the case of “GTGTAGTTACCTTCTCGTAGGTGTCATCGAGGATGATGGCCGGAGTCACCTAGTGCAG”, the binding signal was 3910 fluorescence intensity (a.u.). With “TACTTATCCAGATTCAAAAGATAAAATTTATTATATTATACGGAGTCACCTAGTGCAG”, the binding signal was 12600 fluorescence intensity (a.u.). With “AACTTCTCAATGTGTGGCCCCGAGCTGTGGCTTCACAGCTCGGAGTCACCTAGTGCAG” the figure was 63300 fluorescence intensity (a.u.); with “TTTTCCGGATCGAATTGCCACGTAAGCGCCACGTCAATGACGGAGTCACCTAGTGCAG”, 48300 fluorescence intensity (a.u.); with “CTATTTGTGTCTTGTGTACTTCAACGTCTTCCTCTTATGACGGAGTCACCTAGTGCAG”, 3680 fluorescence intensity (a.u.). The same measure for “GTGCGTTGTGTGGTTGGTTGGTCAGTGTCTGGGTGGTCACCGGAGTCACCTAGTGCAG”: 26000 fluorescence intensity (a.u.). As to “TGGCGCCTCTCACCGCCACGTCGCCGCCGGCGAGGTGAAACGGAGTCACCTAGTGCAG”, the binding signal is 20800 fluorescence intensity (a.u.). Regarding “CATAGCCCTCTGTCGCGGGCGCCGCTGTCCACCGTCCTCCCGGAGTCACCTAGTGCAG”, the binding signal was 43900 fluorescence intensity (a.u.). As for “AAATAGAAAGCCCAAACGGATATTTCTTCCTGAGAGCCACCGGAGTCACCTAGTGCAG”, the binding signal was 35600 fluorescence intensity (a.u.). For the sequence “CTAATATGGATAGATTGAAACATCAAGGACTAAACTGAGCCGGAGTCACCTAGTGCAG”, the binding signal is 3460 fluorescence intensity (a.u.). For the sequence “CAAGAATGTACTGAGTACGTCTCAATCCACGTGTTTGAGCCGGAGTCACCTAGTGCAG”, the binding signal was 4960 fluorescence intensity (a.u.).

Regarding “GGACACCCGCTCCGCGTCGCGCGCACGCTAGAAGAACTCCCGGAGTCACCTAGTGCAG”, the binding signal is 3140 fluorescence intensity (a.u.).
